# Results filed as inconclusive are left out. Where a call stands in place of a potency, no number is given. Activity calls are given as the source filed them. Calls come from the whole dose curve; as a rule, active = well fitted cell-killing curve with a large enough effect; inconclusive = small, poorly fitted or top-dose-only effect, or effect the other way; inactive = flat fitted curve, though single readings scatter.
# Test system: C33A
# Experiment: Primary qHTS to identify gynecologic anti-cancer compounds using libraries of approved drugs and bioactive compounds (AID 1345084); note: nearly all actives have a fitted effect of over 55% in size
# Settings: Gynecologic cancer cell panel viability, ATPlite luminescence, 48 h; series mostly up to 57.5 µM
# Summary of the method: (§1)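 Cell viability after 48 h drug treatment, ATPlite luminescence readout; five doses.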
row,Compound,Potency
1,NCC(=O)O,inactive
2,Cc1c(N)cccc1C(F)(F)F,inactive
3,O=C(O)CCC(=O)OC[C@@H](NC(=O)C(Cl)Cl)[C@H](O)c1ccc([N+](=O)[O-])cc1,inactive
4,O=C(COCCOCCOCC(=O)Nc1c(I)cc(I)c(C(=O)O)c1I)Nc1c(I)cc(I)c(C(=O)O)c1I,inactive
5,CC(=O)[C@@]1(O)CC[C@H]2[C@@H]3C[C@H](C)C4=CC(=O)CC[C@]4(C)[C@H]3CC[C@@]21C,inactive
6,CCN(CC)CC(=O)OCC(=O)[C@@]1(O)CC[C@H]2[C@@H]3CCC4=CC(=O)CC[C@]4(C)[C@H]3[C@@H](O)C[C@@]21C,inactive
7,C[C@@]12CCC[C@H]1[C@@H]1CC[C@H]3C[C@@H](O)CC[C@]3(C)[C@H]1CC2,inactive
8,CCCCC(CC)COC(=O)c1ccccc1C(=O)O (centres undefined),inactive
9,N=C(N)c1ccc(OCCCOc2ccc(C(=N)N)cc2)cc1,inactive
10,CC(C)(C)CC(=O)OCC(=O)[C@@]1(O)CC[C@H]2[C@@H]3CCC4=CC(=O)C=C[C@]4(C)[C@H]3[C@@H](O)C[C@@]21C,inactive
11,CN=C(N)NC(=O)Nc1c(C)cccc1C,inactive
12,CO[C@@H]1[C@@H](O[C@@H]2O[C@H](C)[C@@H](O[C@H]3C[C@@](C)(O)[C@@H](O)[C@H](C)O3)[C@H](N(C)C)[C@H]2O)[C@@H](CC=O)C[C@@H](C)[C@@H](O[C@@H]2CC[C@H](N(C)C)[C@@H](C)O2)/C=C/C=C/C[C@@H](C)OC(=O)C[C@H]1OC(C)=O,inactive
13,CN(C)CCOC(c1ccccc1)c1ccc(Br)cc1 (centres undefined),inactive
14,O=C(CCCCC(=O)Nc1c(I)cc(I)c(C(=O)O)c1I)Nc1c(I)cc(I)c(C(=O)O)c1I,inactive
15,OC[C@]1(O)OC[C@@H](O)[C@H](O)[C@@H]1O,inactive
16,CN1CCC(=C2c3ccccc3CCc3cccnc32)CC1,inactive
17,CN1Cc2cc(C(=O)N3CCC(C4CCNCC4)CC3)ccc2NC(CC(=O)O)C1=O (centres undefined),inactive
18,Nc1c(I)cc(I)c(C(=O)N(CCC(=O)O)c2ccccc2)c1I,inactive
19,Cc1ccccc1N1CCN(CCc2nnc3n2CCCC3)CC1,inactive

row,Compound,Potency
1,O=C(NO)c1ccccc1,inactive
2,Cc1ccc2ccc(Cl)cc2n1,inactive
3,Cc1ncc(CO)c(CO)c1O,inactive
4,O=C1CC2(CCCC2)CC(=O)N1CCNCC1COc2ccccc2O1 (centres undefined),inactive
5,CC(=O)OCC[N+](C)(C)C,inactive
6,Oc1ccccc1,inactive
7,c1ccc(C(O[C@H]2CCCN(CCc3ccc4c(c3)OCO4)C2)c2ccccc2)cc1,inactive
8,CCCCC(=O)OCC(=O)[C@H]1[C@H](C)C[C@H]2[C@@H]3C[C@H](F)C4=CC(=O)C=C[C@]4(C)[C@@]3(F)[C@@H](O)C[C@@]21C,inactive
9,O=C(OCC(O)CO)c1ccccc1Nc1ccnc2c(C(F)(F)F)cccc12 (centres undefined),inactive
10,CN1C(CSCC(F)(F)F)Nc2cc(Cl)c(S(N)(=O)=O)cc2S1(=O)=O (centres undefined),inactive
11,COc1cc(C=O)ccc1O,inactive
12,O=C(O)/C=C(\CC(=O)O)C(=O)O,inactive
13,O=C(CCCCCCCCC#CI)Oc1ccccc1,inactive
14,NC(=O)COCCN1CCN(C(c2ccccc2)c2ccc(Cl)cc2)CC1 (centres undefined),inactive
15,COC(=O)C1=C(C)NC(COC(N)=O)=C(C(=O)OC(C)C)C1c1cccc(Cl)c1Cl (centres undefined),inactive
16,CC(=O)OCC(=O)[C@@]1(O)[C@H](OC(C)=O)C[C@H]2[C@@H]3CCC4=CC(=O)C=C[C@]4(C)[C@@]3(F)[C@@H](O)C[C@@]21C,inactive
17,O=C(c1ccccc1)c1ccccc1,inactive
18,C[C@H]1C[C@@H]2[C@H]([C@@H](O)C[C@@]3(C)[C@H]2CC[C@]3(O)C(=O)CO)[C@@]2(C)C=CC(=O)C=C12,inactive

# Test system: CAOV3
# Experiment: as above
# Settings: Gynecologic cancer cell panel viability, ATPlite luminescence, 48 h; series mostly up to 57.5 µM
# Summary of the method: as §1
row,Compound,Potency
1,NCC(=O)O,inactive
2,Cc1c(N)cccc1C(F)(F)F,inactive
3,O=C(O)CCC(=O)OC[C@@H](NC(=O)C(Cl)Cl)[C@H](O)c1ccc([N+](=O)[O-])cc1,inactive
4,O=C(COCCOCCOCC(=O)Nc1c(I)cc(I)c(C(=O)O)c1I)Nc1c(I)cc(I)c(C(=O)O)c1I,inactive
5,CC(=O)[C@@]1(O)CC[C@H]2[C@@H]3C[C@H](C)C4=CC(=O)CC[C@]4(C)[C@H]3CC[C@@]21C,inactive
6,CCN(CC)CC(=O)OCC(=O)[C@@]1(O)CC[C@H]2[C@@H]3CCC4=CC(=O)CC[C@]4(C)[C@H]3[C@@H](O)C[C@@]21C,inactive
7,C[C@@]12CCC[C@H]1[C@@H]1CC[C@H]3C[C@@H](O)CC[C@]3(C)[C@H]1CC2,inactive
8,CCCCC(CC)COC(=O)c1ccccc1C(=O)O (centres undefined),inactive
9,N=C(N)c1ccc(OCCCOc2ccc(C(=N)N)cc2)cc1,inactive
10,CC(C)(C)CC(=O)OCC(=O)[C@@]1(O)CC[C@H]2[C@@H]3CCC4=CC(=O)C=C[C@]4(C)[C@H]3[C@@H](O)C[C@@]21C,inactive
11,CN=C(N)NC(=O)Nc1c(C)cccc1C,inactive
12,CO[C@@H]1[C@@H](O[C@@H]2O[C@H](C)[C@@H](O[C@H]3C[C@@](C)(O)[C@@H](O)[C@H](C)O3)[C@H](N(C)C)[C@H]2O)[C@@H](CC=O)C[C@@H](C)[C@@H](O[C@@H]2CC[C@H](N(C)C)[C@@H](C)O2)/C=C/C=C/C[C@@H](C)OC(=O)C[C@H]1OC(C)=O,inactive
13,CN(C)CCOC(c1ccccc1)c1ccc(Br)cc1 (centres undefined),inactive
14,O=C(CCCCC(=O)Nc1c(I)cc(I)c(C(=O)O)c1I)Nc1c(I)cc(I)c(C(=O)O)c1I,inactive
15,OC[C@]1(O)OC[C@@H](O)[C@H](O)[C@@H]1O,inactive
16,CN1CCC(=C2c3ccccc3CCc3cccnc32)CC1,inactive
17,CN1Cc2cc(C(=O)N3CCC(C4CCNCC4)CC3)ccc2NC(CC(=O)O)C1=O (centres undefined),inactive
18,Nc1c(I)cc(I)c(C(=O)N(CCC(=O)O)c2ccccc2)c1I,inactive
19,Cc1ccccc1N1CCN(CCc2nnc3n2CCCC3)CC1,inactive

row,Compound,Potency
1,O=C(NO)c1ccccc1,inactive
2,Cc1ccc2ccc(Cl)cc2n1,inactive
3,Cc1ncc(CO)c(CO)c1O,inactive
4,O=C1CC2(CCCC2)CC(=O)N1CCNCC1COc2ccccc2O1 (centres undefined),inactive
5,CC(=O)OCC[N+](C)(C)C,inactive
6,Oc1ccccc1,inactive
7,c1ccc(C(O[C@H]2CCCN(CCc3ccc4c(c3)OCO4)C2)c2ccccc2)cc1,inactive
8,CCCCC(=O)OCC(=O)[C@H]1[C@H](C)C[C@H]2[C@@H]3C[C@H](F)C4=CC(=O)C=C[C@]4(C)[C@@]3(F)[C@@H](O)C[C@@]21C,inactive
9,O=C(OCC(O)CO)c1ccccc1Nc1ccnc2c(C(F)(F)F)cccc12 (centres undefined),inactive
10,CN1C(CSCC(F)(F)F)Nc2cc(Cl)c(S(N)(=O)=O)cc2S1(=O)=O (centres undefined),inactive
11,COc1cc(C=O)ccc1O,inactive
12,O=C(O)/C=C(\CC(=O)O)C(=O)O,inactive
13,O=C(CCCCCCCCC#CI)Oc1ccccc1,inactive
14,NC(=O)COCCN1CCN(C(c2ccccc2)c2ccc(Cl)cc2)CC1 (centres undefined),inactive
15,COC(=O)C1=C(C)NC(COC(N)=O)=C(C(=O)OC(C)C)C1c1cccc(Cl)c1Cl (centres undefined),inactive
16,CC(=O)OCC(=O)[C@@]1(O)[C@H](OC(C)=O)C[C@H]2[C@@H]3CCC4=CC(=O)C=C[C@]4(C)[C@@]3(F)[C@@H](O)C[C@@]21C,inactive
17,O=C(c1ccccc1)c1ccccc1,inactive
18,C[C@H]1C[C@@H]2[C@H]([C@@H](O)C[C@@]3(C)[C@H]2CC[C@]3(O)C(=O)CO)[C@@]2(C)C=CC(=O)C=C12,inactive

# Reference: PubChem BioAssay (NCATS)
